Sampled rows, rich in hits. Any-hit rate of the full collection: about 1.1%.
NR5A2 inv ag – LRH-1 (NR5A2) inverse agonists, primary screen, cell-based, luminescence, HEK293T, StAR-luciferase reporter; LRH-1 transfected, 24 h; inhibition, % at 3.6 µM; 360,000 tested, 0.13% active; AID 602396, 2012;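 active = inhibition above the mean inhibition of all tested compounds plus 3 SD, cut at about 73% in these data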;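 also: 0% = DMSO wells and 100% = reporter-only cells lacking LRH-1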
SRC1 inh – SRC1 coactivator transcriptional activity inhibitors, primary screen, cell-based, luminescence; Nuclear receptor coactivator 1 (Homo sapiens), Q15788; HEK293 GAL4-SRC1 luciferase reporter; inhibition, % at 3.6 µM; 360,000 tested, 0.12% active; AID 588354, 2011;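 active = inhibition above the campaign mean plus 3 SD, with each screening campaign given its own cutoff, cut at about 60% in these data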;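 also: 0% = DMSO treated cells and 100% = gossypol at 36 µM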
NCOA3 inh – SRC3 coactivator transcriptional activity inhibitors, primary screen, cell-based, luminescence. HEK293 GAL4-SRC3 luciferase reporter. inhibition, % at 3.6 µM. 360,000 tested, 0.17% active;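 active = inhibition above a per-campaign cutoff, the mean of all compounds plus 3 SD, cut at about 60% in these data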;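 also: 0% = DMSO-treated cells and 100% = gossypol-treated cells at 36 µM; higher means less SRC3-driven luciferase light from the GAL4 reporter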
NCOA2 inhibitor – inhibition of GAL4-SRC2 driven luciferase reporter, primary screen, SRC2 inhibitor project, cell-based, luminescence. Nuclear receptor coactivator 2 (Homo sapiens), Q15596. HEK293 GAL4-SRC2 luciferase reporter. inhibition, % at 9 µM. 370,000 tested, 0.17% active. AID 651957, 2012;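 active = inhibition above the mean inhibition of all tested compounds plus 3 SD, set per campaign, cut at about 52% in these data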;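 also: 0% = DMSO treated cells and 100% = cells given Gossypol at 36 µM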
NR2F2 inh – NR2F2 transcriptional activity inhibitors, primary screen, cell-based, luciferase reporter, HEK293T, luminescence. COUP transcription factor 2 (Homo sapiens), P24468. HEK293T NGFI-A luciferase reporter. inhibition, % at 8.6 µM. 370,000 tested, 0.7% active;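 active = inhibition above a per-plate cutoff, mean inhibition of test wells between control levels plus 3 SD, cut at about 38% in these data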;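 also: cells cotransfected with COUP-TFII expression vector driving the NGFI-A reporter; 0% = median of COUP-TF2 test wells and 100% = reporter-only cells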
GalR3 antag – GalR3 antagonists in HEK293 cells, primary screen, cell-based, fluorescence readout. Galanin receptor type 3 (Homo sapiens), O60755. HEK293 GalR3-CNG cAMP membrane potential fluorescence; galR3 body fused to GalR1 C-terminus. inhibition, % at 3 µM. 360,000 tested, 0.44% active;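 active = inhibition above the screen-wide average plus 3 SD, cut at about 13% in these data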;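 also: forskolin and galanin both at EC90 stimulate the cells; cAMP rise reported by CNG channel membrane potential dye signal; 0% = forskolin plus galanin with DMSO and 100% = forskolin alone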
Target sequence (O60755 1-299 limits assumed): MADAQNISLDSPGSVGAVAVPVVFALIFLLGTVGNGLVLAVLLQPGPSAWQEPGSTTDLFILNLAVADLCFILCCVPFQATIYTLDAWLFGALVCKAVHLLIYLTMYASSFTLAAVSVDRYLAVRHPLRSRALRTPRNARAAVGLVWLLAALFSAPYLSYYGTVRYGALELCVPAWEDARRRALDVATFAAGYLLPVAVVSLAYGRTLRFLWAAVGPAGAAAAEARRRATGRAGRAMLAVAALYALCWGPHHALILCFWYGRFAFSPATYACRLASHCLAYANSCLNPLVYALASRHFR
An asterisk follows results filed as active; / = no result given.

SMILES | NR5A2 inv ag | SRC1 inh | NCOA3 inh | NCOA2 inhibitor | NR2F2 inh | GalR3 antag
CCOC(=O)[C@]12CCCC=C1N(Cc1ccc(OC)cc1)C(=O)[C@@H]2CC(=O)NCc1cccc2ccccc12 | / | / | / | 2 | 0 | /
O=C(O)COc1ccc(-c2nccc(-c3ccccn3)n2)cc1 | 10 | 10 | 10 | 67* | 41* | -6
Cc1ccc(NC(=O)c2ccncc2)cc1S(=O)(=O)N(C)C | -5 | 3 | 8 | -11 | -3 | 1
Cc1ccccc1NC(=O)N(C)[C@H]1C[C@H]2c3[nH]c4c(-c5ccc6c(c5)OCO6)cccc4c3CCN2C[C@H]1[C@H](C)O | / | / | / | 8 | -11 | /
O=c1c([N+](=O)[O-])c(Cl)c2ccccc2n1Cc1ccccc1 | / | / | / | / | 8 | /
CCOC(=O)N=Nc1c2ccccc2c2nc3no[nH]c3nc12 | 6 | 35 | 89* | -19 | -8 | -8
COC(=O)C1CN(C2CCCC2)CCS(=O)(=O)N1Cc1ccc(OC)cc1 (stereo not drawn) | / | / | / | 20 | 8 | /
Cc1ccc(Cn2ncc3c(N4CCN(c5ccc(C)cc5)CC4)ncnc32)cc1 | 2 | -5 | -11 | 5 | 13 | -4
COc1ccc(Nc2ncnc3ccc(Br)cc23)cc1OC | 10 | 61* | 47 | / | / | /
CC(=O)Nc1ccc(NC(=O)c2ccc(-c3ccnn3C)c3ccoc23)cc1 | 9 | -1 | -10 | 53* | 7 | 1
COc1cccc(C2=NCCc3cc4c(cc32)OCO4)c1OC | 10 | 6 | 7 | 14 | -15 | 1
CCCC(=O)NC(c1ccc(OC)cc1)c1ccc2cccnc2c1O (stereo not drawn) | 13 | 20 | 62* | 20 | -13 | -4
CN(C)S(=O)(=O)c1ccc2nc(NC(=O)c3cccnc3)sc2c1 | -82 | -90 | -52 | -68 | -14 | -3
Cc1ccc(Cn2cc(CN3[C@@H](Cc4ccccc4)COc4cc(Br)ccc4S3(=O)=O)nn2)cc1 | / | / | / | 12 | 0 | /
O=C(NC1CCC1)c1ccc(C#Cc2cccc(F)c2)nc1 | / | / | / | -114 | -38 | /
COc1ccc2[nH]c3c(c2c1)CCNC3=O | 36 | 53 | 65* | 31 | 16 | 1
N#Cc1sc2nccc(Nc3ccccc3)c2c1N | 42 | 72* | 64* | 42 | 36 | -1
C=CCNC(=S)N/N=C(\C)c1ccccn1 | 101* | -41 | 23 | 14 | 11 | -3
CN(Cc1ccccn1)C(=O)c1cc(COc2ccc(F)c(F)c2)on1 | -75 | -68 | -86 | -50 | -40 | -8
COc1ccc(OC)c(S(=O)(=O)N2CCCCC2C(=O)N2CCN(c3ccc(F)cc3)CC2)c1 (stereo not drawn) | / | / | / | 12 | 23 | /
O=C(COC(=O)c1ccc2ccccc2n1)Nc1cccc(S(=O)(=O)NC2=NCCCCC2)c1 | 21 | -15 | 6 | 1 | -9 | 0
CCCn1c(C)cc(C(=O)COc2ccc(C)nc2[N+](=O)[O-])c1C | 17 | 15 | 36 | 31 | 14 | -3
CS(=O)(=O)N1CCN(c2ccc([N+](=O)[O-])cc2F)CC1 | 0 | -1 | 8 | -13 | -12 | -1
CC(=NNC(=S)Nc1ccccc1)c1ccccn1 | 81* | 54 | 51 | 3 | 16 | -5
C(=N\Nc1nc2ccccc2[nH]1)/c1cccc2cccnc12 | 64 | -11 | 62* | 2 | -40 | 5
SMILES | NR5A2 inv ag | SRC1 inh | NCOA3 inh | NCOA2 inhibitor | NR2F2 inh | GalR3 antag
C/C(=N\Nc1nc2ccccc2[nH]1)c1ccccn1 | 84* | 75* | 79* | -59 | -43 | -7
O=C(c1ccc(Cl)c(Cl)c1)N1CCC(Oc2cccnc2)CC1 | / | / | / | -11 | 2 | /
CC(C)(C)OC(=O)NCCCc1ccc2c(c1)[C@]1(CCC[C@@H](OCc3ccccc3)[C@@H]1NC(=O)CCc1ccccc1)C(=O)N2Cc1ccccc1 | / | / | / | 21 | -8 | /
CCc1ccc(/C=C2\SC(=S)N(CCCC(=O)NC3=NCCS3)C2=O)cc1 | 2 | 11 | 13 | 55* | 21 | -6
CCOC(=O)c1ccccc1NC(=O)c1cc(S(=O)(=O)N2CCOCC2)ccc1F | 11 | -5 | 17 | -13 | -19 | 13*
COc1cc(/C=C(/C(=O)O)c2ccc(-c3ccccc3)cc2)cc(OC)c1OC | 0 | 1 | -2 | 14 | -1 | -9
Nc1nccc(-c2ccc(-n3cnc4ccccc43)cc2)n1 | 3 | 35 | 39 | 12 | 42* | 2
CCOC(=O)c1c(C)[nH]c(C(=O)COC(=O)CNC(=O)c2ccccc2Cl)c1C | -32 | -25 | -8 | -20 | -38 | 2
COc1ccc(S(=O)(=O)N2CCOCC2)cc1NC(=O)CCNC(=O)c1ccc(Br)cc1 | 82* | 44 | 31 | 57* | -6 | -5
NC(=O)c1cccc(-c2cnc(N)c(C(=O)c3cccnc3)n2)c1 | 63 | 75* | 63* | / | / | /
O=C(/C=C/c1cc(Br)ccc1O)c1ccco1 | 4 | 0 | 8 | 28 | -3 | 28*
COc1cccc(/C=N/NC(=O)c2c(C)nc3ccc(Br)cn23)c1O | 99* | 78* | 79* | / | / | /
Cc1ccc(-n2c(SCC(=O)Nc3ccc(S(=O)(=O)Nc4cc(C)nc(C)n4)cc3)nnc2-c2ccc(C(C)(C)C)cc2)cc1 | / | / | / | 12 | -12 | /
Nc1ccc2oc(-c3cccc4ccccc34)nc2c1 | -13 | 3 | -18 | 55* | 37 | -1
O=C1CCC[C@H]2Cc3nc4cccc(Cl)c4cc3C[C@]23CCCN13 | / | / | / | / | 19 | /
CCN(CC)S(=O)(=O)c1ccc(N2CCOCC2)c(NC(=O)c2ccccc2)c1 | 1 | 1 | 3 | 5 | 1 | -1
O=C(c1cccs1)N1CC[C@H]2[C@H](CCCN2Cc2ccc(F)cc2)C1 | / | / | / | -5 | -13 | /
CCOC(=O)c1cc2sccc2n1CC(=O)N1CCc2ccccc21 | 0 | 39 | 67* | -3 | -8 | -3
COc1ccc(S(=O)(=O)N2CCOCC2)cc1NC(=O)CCNC(=O)c1ccc([N+](=O)[O-])cc1 | 82* | 55 | 45 | 48 | -33 | -3

High-throughput results from PubChem BioAssay.
